This is an account of results in PubChem BioAssay AID1210 (NMMLSC, 2008).

Values without a mark were called inactive. Calls of active or inactive are those of the source.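 The calls were made as follows: active = blocks over 70% of labeled estradiol binding at 10 µM, or over a set limit at 100 nM; inactive = the rest.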

The target in the test is Estrogen receptor beta (Homo sapiens) (UniProt Q92731). Kind of test: ERbeta ligand binders by competition, primary screen, cell-based, Cos7 ERbeta-GFP, flow cytometry (AID 1210).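 Also: 0% = DMSO vehicle wells and 100% = complete loss of labeled estradiol signal.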 The conditions noted are these: fluorescent estrogen binding, at 10 µM, hits give high values. In general terms: Flow cytometry measures light scatter and fluorescence of single cells or particles in a stream.
Estrogen receptor beta (Homo sapiens), sequence (Q92731 whole entry, looked up): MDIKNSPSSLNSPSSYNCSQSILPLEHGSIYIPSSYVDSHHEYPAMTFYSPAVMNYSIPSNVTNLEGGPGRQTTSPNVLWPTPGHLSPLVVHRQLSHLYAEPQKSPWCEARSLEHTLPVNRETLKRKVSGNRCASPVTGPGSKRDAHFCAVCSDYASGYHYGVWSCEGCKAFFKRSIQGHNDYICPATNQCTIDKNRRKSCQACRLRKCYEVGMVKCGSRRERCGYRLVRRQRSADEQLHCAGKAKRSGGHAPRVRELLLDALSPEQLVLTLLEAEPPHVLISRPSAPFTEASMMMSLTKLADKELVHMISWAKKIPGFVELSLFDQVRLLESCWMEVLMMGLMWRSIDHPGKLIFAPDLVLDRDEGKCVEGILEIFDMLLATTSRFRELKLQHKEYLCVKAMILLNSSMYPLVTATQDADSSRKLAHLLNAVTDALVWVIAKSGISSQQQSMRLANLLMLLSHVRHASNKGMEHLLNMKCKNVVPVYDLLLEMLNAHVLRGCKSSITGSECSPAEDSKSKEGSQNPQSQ
For orientation: inhibition means the share of the control response that was lost under treatment. As for `CCOc1ccc(NS(=O)(=O)c2ccc3c(c2)[C@H]2C=CC[C@H]2[C@@H](c2ccc(C(=O)O)cc2)N3)cc1`, the inhibition was 52%.
Under `CCOC(=O)c1ccc2c(c1)C1C=CCC1C(C(=O)O)N2` (stereo not drawn) stands 36%.
Consider `COc1ccc(-n2cc3c(c(C#N)c2=N)CC(C)(C)CC3=O)cc1`, for which the inhibition was 18%.
Consider `CCOc1cc2c(cc1OCC)C(C1CCCCC1)NCC2` (stereo not drawn), for which the inhibition is 12%.
For the molecule `O=c1cc(-c2ccc(O)c(-c3c(O)cc(O)c4c(=O)cc(-c5ccc(O)cc5)oc34)c2)oc2cc(O)cc(O)c12`, the inhibition is 76% (active).
Under `CN(C)S(=O)(=O)N(CC(=O)N(Cc1ccccc1)Cc1ccccc1)c1ccccc1` stands 66%; under `COc1cc2c(cc1OC)CC(C)(C)N(Cc1ccco1)C2`, 15%; under `COc1ccccc1C1Nc2c(C(=O)O)cccc2C2C3CCC(C3)C12` (stereo not drawn), 21%.
The figure for `Cc1nc2ccccc2n1-c1cc(C(C)(C)C)c(O)c(C(C)(C)C)c1` is 16%.
As to `CN(C)NC(=S)Nc1ccc2nc(-c3ccccn3)c(-c3ccccn3)nc2c1`, the inhibition was 25%.
Under `Cc1ccc(-n2nnnc2SCC(=O)Nc2cccc(NC(=O)c3ccco3)c2)cc1C` stands 56%; under `CCCSc1nc(C)c(-c2csc(C(C#N)=C3CCCC3)n2)cc1C#N`, 37%; under `Cc1nnc(N/N=C/c2ccc(O)c([N+](=O)[O-])c2)[nH]c1=O`, 7%.
Under `CCCOc1cc2oc(=O)c3c(c2cc1CC)CCCC3` stands 20%.
`CC(=O)c1ccc(N2Cc3ccccc3C2)cc1`: the inhibition is 19%.
Under `COc1cccc(-c2cc(C(=O)Nc3cc(C)nn3-c3ccccc3)no2)c1` stands 23%.
Under `Fc1ccc2c(c1)C1C=CCC1C(c1cc3c(cc1Br)OCO3)N2` (stereo not drawn) stands 0%; under `COc1cccc(C2NCCc3cc(OC)c(OC)cc32)c1` (stereo not drawn), 15%; under `Nc1ccc2nc(-c3cc(Cl)c(N)c(Cl)c3)[nH]c2c1`, 10%.
Under `Nc1nc2c(s1)CCc1c-2cnn1-c1ccccc1` stands 50%; under `O=C(N/N=C/c1cccc(Oc2ccc([N+](=O)[O-])cc2[N+](=O)[O-])c1)c1cncc(Br)c1`, 46%; under `O=C(Nc1ccc(O)cc1)C1CC=CCC1` (stereo not drawn), 29%.
For the molecule `CC1=CC(C)C2(CO)COC(c3ccccc3O)C1C2C` (stereo not drawn), the inhibition was 66%.
For `Nc1ccc2nn(-c3cccc4ccccc34)nc2c1`, the inhibition is 28%.
The figure for `CCCCCCc1cc2c3c(c(=O)oc2cc1OCC(=O)O)CCCC3` is 7%.
On to `COc1ccc2[nH]c3c(c2c1)CCNC3C1CC=C(C)CC1` (stereo not drawn), for which the inhibition was 22%.
Consider `Cn1c(-c2ccc(N)cc2)nc2ccccc21`, for which the inhibition is 24%.
The figure for `CC(=O)Nc1ccc2[nH]c(C)cc(=O)c2c1` is 64%.
The figure for `O=c1oc2cc(O)c(Cl)cc2c2c1CCCC2` is 8%; for `COc1ccccc1NC(=O)c1ccccc1NC(=O)c1cc(Cl)ccc1NC(=O)c1ccco1` it is 77% (active).
The figure for `CC1(C)Cc2[nH]c3ccccc3c2C(C)(C)N1` is 16%.
For `Cc1c(O)ccc2c3c(c(=O)oc12)CCCC3`, the inhibition was 28%.
For the molecule `Cc1nn(-c2ccccc2)c2sc(C#N)c(N)c12`, the inhibition was 6%.
The figure for `CCOC(=O)N1CCc2[nH]c3ccc(C)cc3c2C1` is 9%.
The figure for `Cc1nc2cc(-c3ccsc3-n3c(C)ccc3C)[nH]n2c(=O)c1Cl` is 47%.
On to `O=c1oc2c(O)c(O)cc3c(=O)oc4c(O)c(O)cc1c4c23`, for which the inhibition is 13%.
For the molecule `Cc1ccc(-c2n[nH]c(=S)n2/N=C/C=C/c2ccccc2[N+](=O)[O-])cc1`, the inhibition is 53%.
For the molecule `CC(C)CN(Cc1c(O)ccc2c3c(c(=O)oc12)CCC3)CC(C)C`, the inhibition was 17%.
